Experimental data published in PubChem BioAssay (NCI).
The panel holds about 79,000 compounds, 15% with a hit somewhere; the sample as a whole holds those more often. Calls of active or inactive are those of the source. Rule as the data show it: active = growth inhibition above about 70%; inactive = the rest.

Experiments:
[1] = NCI Yeast Anticancer Drug Screen. Data for the rad52 strain (AID 147);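 also: 0% = growth of vehicle-treated control cultures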; conditions: S. cerevisiae rad52 mutant growth inhibition, hits give high values
Outline: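 Screen used a yeast mutant impaired in DNA repair. After compound exposure, growth was measured. Values reflect inhibition compared with vehicle-treated cells.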

[2] = NCI Yeast Anticancer Drug Screen. Data for the wt1 strain (AID 149);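 also: 0% = growth of vehicle-treated wt1 cultures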; conditions: S. cerevisiae wt1 strain (SPY 50644) growth inhibition, hits give high values
Outline: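 Yeast wt1 strain exposed to compounds; growth inhibition measured relative to vehicle-treated controls.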

[3] = NCI Yeast Anticancer Drug Screen. Data for the rad50EPP+ strain (AID 151);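 also: 0% = growth of vehicle-treated control cultures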; conditions: S. cerevisiae rad50 mutant strain, hits give high values
Outline: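 Exposing the rad50EPP+ strain to each compound, growth was compared with vehicle-only cultures to give inhibition.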

[4] = NCI Yeast Anticancer Drug Screen. Data for the mgt1 strain (AID 153); conditions: S. cerevisiae mgt1 mutant growth inhibition, hits give high values
Outline: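 Genetically defined yeast (mgt1) treated with compound; inhibition of growth expressed against vehicle-treated controls.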

[5] = NCI Yeast Anticancer Drug Screen. Data for the rad50 strain (AID 155);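 also: 0% = growth of vehicle-only cultures of the same strain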; conditions: S. cerevisiae rad50 strain growth inhibition, hits give high values
Outline: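 Yeast carrying a defined DNA repair defect were exposed to test compounds, and growth was compared with vehicle-treated controls to give percent inhibition.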

[6] = NCI Yeast Anticancer Drug Screen. Data for the mec2-1 strain (AID 157); conditions: S. cerevisiae mec2-1 strain, hits give high values
Outline: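 Readout is yeast growth inhibition, normalised to vehicle-treated controls, in the mec2-1 strain exposed to compound.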

[7] = NCI Yeast Anticancer Drug Screen. Data for the rad14 strain (AID 159);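 also: 0% = growth of vehicle-treated control cultures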; conditions: S. cerevisiae rad14 strain growth inhibition, hits give high values
Outline: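 Yeast cells carrying a defined DNA-repair defect were exposed to compounds, and growth inhibition was calculated relative to vehicle-treated control cultures.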

[8] = NCI Yeast Anticancer Drug Screen. Data for the sgs1 mgt1 strain (AID 161);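 also: 0% = growth of cultures given vehicle only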; conditions: S. cerevisiae sgs1 mgt1 strain, hits give high values
Outline: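 Percent growth inhibition was derived by comparing compound-exposed mutant yeast with vehicle-exposed cultures. The strain carries alterations in DNA damage repair.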

[9] = NCI Yeast Anticancer Drug Screen. Data for the CLN2oe strain (AID 163);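 also: 0% = growth of vehicle-only control cultures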; conditions: S. cerevisiae CLN2oe strain, hits give high values
Outline: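 Values reflect how much compound exposure reduced yeast growth, referenced to vehicle-exposed cells. Assay organism is a strain with a defined genetic change affecting cell-cycle control.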

[10] = NCI Yeast Anticancer Drug Screen. Data for the cln2 rad14 strain (AID 165);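 also: 0% = growth equal to vehicle treated cultures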; conditions: S. cerevisiae cln2 rad14 strain, hits give high values
Outline: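 Relative to vehicle controls, growth inhibition of compound-treated cln2 rad14 yeast was recorded.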

[11] = NCI Yeast Anticancer Drug Screen. Data for the bub3 strain (AID 167); conditions: S. cerevisiae bub3 mutant strain, hits give high values
Outline: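 Compounds were applied to a genetically altered yeast strain carrying a cell-cycle control defect. Growth inhibition was scored against vehicle-treated controls.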

[12] = NCI Yeast Anticancer Drug Screen. Data for the wt2 strain (AID 169);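 also: 0% = growth of vehicle-treated yeast cultures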; conditions: S. cerevisiae wt2 strain growth inhibition, hits give high values
Outline: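 Values express reduction in yeast growth under compound treatment, referenced to vehicle-treated cells.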

[13] = NCI Yeast Anticancer Drug Screen. Data for the sgs1 strain (AID 173);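 also: 0% = growth of vehicle-only control cultures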; conditions: S. cerevisiae sgs1 mutant, hits give high values
Outline: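 Treat defined-mutant yeast with compound; measure growth; calculate inhibition relative to vehicle-treated cells.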

[14] = NCI Yeast Anticancer Drug Screen. Data for the mlh1 rad18 strain (AID 175); conditions: S. cerevisiae mlh1 rad18 strain growth inhibition, hits give high values
Outline: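 Test agents were incubated with a yeast strain of defined genotype (DNA damage repair defect). Inhibition of growth was derived by comparison with vehicle-exposed cultures.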

[15] = NCI Yeast Anticancer Drug Screen. Data for the rad18 strain (AID 177); conditions: S. cerevisiae rad18 mutant growth inhibition, hits give high values
Outline: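 A genetically defined yeast mutant impaired in DNA damage repair was treated with test compounds, then its growth was measured against cultures receiving vehicle alone.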

[16] = at 5.0 µM (retest, dose inferred, filed as 0.5)
[17] = at 50.0 µM (retest, dose inferred, filed as 5.0)

Measured: growth inhibition

COC(=O)C1=C(C(=O)OC)C2OC1c1cc3ccccc3cc12
active: [1]; at 11.0 µM 79% | [1]; at 33.0 µM 97% | [1]; at 100.0 µM 98% | [2]; at 33.0 µM 97% | [2]; at 100.0 µM 99% | [3]; at 11.0 µM 79% | [3]; at 33.0 µM 93% | [3]; at 100.0 µM 96% | [4]; at 11.0 µM 93% | [4]; at 33.0 µM 99% | [4]; at 100.0 µM 99% | [5]; [16] 76% | [5]; at 11.0 µM 76% | [5]; at 33.0 µM 97% | [5]; [17] 100% | [5]; at 50.0 µM 99.6% | [5]; at 100.0 µM 98% | [6]; at 11.0 µM 86% | [6]; at 33.0 µM 99% | [6]; [17] 100% | [6]; at 50.0 µM 99.6% | [6]; at 100.0 µM 99% | [7]; at 33.0 µM 99% | [7]; at 100.0 µM 99% | [8]; [16] 92% | [8]; [17] 100% | [8]; at 50.0 µM 99.7% | [9]; at 11.0 µM 80% | [9]; at 33.0 µM 97% | [9]; at 100.0 µM 99% | [10]; [17] 99% | [10]; at 50.0 µM 99.4% | [11]; at 1.2 µM 75% | [11]; at 3.7 µM 87% | [11]; at 11.0 µM 89% | [11]; at 33.0 µM 99% | [11]; [17] 99% | [11]; at 50.0 µM 99.4% | [11]; at 100.0 µM 99% | [12]; at 11.0 µM 76% | [12]; at 33.0 µM 99% | [12]; at 100.0 µM 99% | [13]; at 11.0 µM 89% | [13]; at 33.0 µM 99% | [13]; at 100.0 µM 99% | [14]; [16] 96% | [14]; [17] 99% | [14]; at 50.0 µM 99.5% | [15]; at 11.0 µM 92% | [15]; at 33.0 µM 98% | [15]; at 100.0 µM 99%
inactive: [1]; at 1.2 µM 21% | [1]; at 3.7 µM 33% | [2]; at 1.2 µM 7% | [2]; at 3.7 µM 14% | [2]; at 11.0 µM 37% | [3]; at 1.2 µM 34% | [3]; at 3.7 µM 57% | [4]; at 1.2 µM 27% | [4]; at 3.7 µM 44% | [5]; at 1.2 µM 18% | [5]; at 3.7 µM 37% | [6]; at 1.2 µM 59% | [6]; at 3.7 µM 58% | [6]; [16] 58% | [7]; at 1.2 µM 18% | [7]; at 3.7 µM 24% | [7]; at 11.0 µM 66% | [9]; at 1.2 µM 45% | [9]; at 3.7 µM 50% | [10]; [16] 16% | [11]; [16] 64% | [12]; at 1.2 µM 13% | [12]; at 3.7 µM 29% | [13]; at 1.2 µM 24% | [13]; at 3.7 µM 45% | [15]; at 1.2 µM 50% | [15]; at 3.7 µM 60%
